This note sets out measurements from PubChem BioAssay (NCATS).

Records with an inconclusive call do not appear. Entries that show only a call come without a potency. Calls of active or inactive are those of the source. Calls follow the shape of the dose curve; as a rule, active = well fitted inhibition curve with a large enough effect; inconclusive = small, poorly fitted or top-dose-only effect; inactive = flat fitted curve, though single readings scatter.

Chain of Calcium and integrin-binding protein 1 (Homo sapiens) (Q99828 whole entry, looked up): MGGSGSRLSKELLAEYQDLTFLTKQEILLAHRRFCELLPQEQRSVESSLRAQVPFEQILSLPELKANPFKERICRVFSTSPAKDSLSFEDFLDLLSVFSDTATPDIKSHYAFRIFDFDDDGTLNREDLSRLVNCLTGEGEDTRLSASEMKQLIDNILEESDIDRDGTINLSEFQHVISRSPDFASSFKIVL

This assay has as its target Calcium and integrin-binding protein 1 (Homo sapiens) (UniProt Q99828). Nature of the assay: Primary qHTS for Identification of Calcium Integrin Binding Protein 1 (CIB1) Competitor (AID 1508620).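 Also: GST tagged CIB1 binding a fluorescein labelled alphaIIb integrin peptide tracer; top concentration of the series differs between compounds.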 The conditions noted are these: CIB1-GST / FITC-alphaIIb peptide fluorescence polarization; series mostly up to 114 µM. The gist of the method:
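CIB1-GST (1 uM final) and compound incubated 15 min at room temperature before adding FITC-alphaIIb peptide tracer (100 nM final). Competition for binding read by fluorescence polarization (ex 480, em 540) after another 15 min at room temperature.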
A general note: Quantitative high-throughput screening tests each substance at several concentrations.
Regarding `C#CCOc1ccc(C(C)=O)cc1-c1nnc2n1N=C(c1ccc(OC)c(OC)c1)CS2`, the Potency result is “inactive”. Take `CC1=C(C(=O)c2ccccc2)C(c2ccccc2Cl)N=C(Nc2nc3ccccc3o2)N1` (stereo not given): the Potency entry was “inactive”. With `COc1cccc(C2c3c(ncn(-c4cccnc4)c3=N)Oc3ccc4ccccc4c32)c1` (stereo not given), the Potency result was “inactive”. Then `CC(=O)Nc1cccc(S(=O)(=O)N2CCN(S(=O)(=O)c3c(F)cccc3F)CC2)c1`, with “inactive”; and `CC(=O)Nc1sc2c(c1-c1nc(-c3ccccc3)cs1)CCN(C(C)C)C2`, with “inactive”; and `O=C1Nc2ccccc2C1Cc1cc(Cl)c(O)c(Cl)c1` (stereo not given), with “inactive”. Take `CCOc1ccccc1-c1nnc2n1N=C(c1ccc(OC)c(OC)c1)CS2`: the Potency result was “inactive”. Then `Cc1csc(CNc2ncnc3ccc(-c4ccc(C(=O)O)o4)cc23)n1`, with “inactive”. Regarding `O=C(CN1C(=O)N/C(=C\c2cccn2-c2cccc(C(=O)O)c2)C1=O)Nc1ccccc1F`, the Potency entry is “inactive”. For the compound `Cc1cccc(C)c1-n1c(SCC(=O)NCCCCCC(=O)O)nnc1-c1cccc([S+](=O)([O-])N2CCCC2)c1`, the Potency result was “inactive”. For `C[C@H]1CN(S(=O)(=O)c2ccc3c(c2)OCCO3)CCN1S(=O)(=O)c1c(F)cccc1F` the value was “inactive”. Consider `CC(C)(C)OC(=O)N1CCN(c2cnc(NCc3ccc(-c4ccc(C#N)cc4)o3)cn2)CC1`, for which the Potency result was “inactive”. For `Cc1cc(C=CC#N)cc(C)c1Nc1nc(Nc2ccc3scnc3c2)c2[nH]cnc2n1` the value was “inactive”; for `Oc1cccc2cc(-c3ccncc3)cnc12`, “inactive”; for `O=[S+]([O-])(c1ccc(N2CCOCC2)nc1)N1CCN([S+](=O)([O-])c2c(F)cccc2F)CC1`, “inactive”.
